Bioassay records deposited in PubChem BioAssay by National Center for Advancing Translational Sciences (NCATS).
In the library only some 3.2% were active in any assay of this set; here they are far more common.
MARV entry inh: qHTS for inhibitors of binding or entry into cells for Marburg Virus. Marburg virus pseudotyped entry inhibition, cell reporter. Potency, µM (doses to about 37.8 µM), without a hit: at the highest dose activity change, negative = inhibition, usual class: inhibitors. 300,000 compounds, 1.8% hits. AID 540276, 2011; calls by dose curve; tested in HEK293 cells
LASV entry inh: qHTS for Inhibitors of binding or entry into cells for Lassa Virus; Lassa virus pseudotype entry inhibition, cell reporter; Potency, µM (top dose mostly 37.9 µM), inactives show top-dose activity change, negative = inhibition, hits mostly inhibitors; 300,000 compounds, 1.2% hits; calls by dose curve; tested in HEK293 cells; note: nearly all actives have a fitted effect of over 50% in size
VACV Venus inh: qHTS for Stage-Specific Inhibitors of Vaccinia Orthopoxvirus: Venus Reporter Primary qHTS. Vaccinia virus Venus reporter expression, fluorescence. Potency, µM (titrated, usually from 36.5 µM), without a hit: at the highest dose activity change, negative = inhibition, most hits filed as inhibitors. 330,000 compounds, 0.46% hits. AID 720580, 2013; calls by dose curve; tested in A549 cells; note: nearly all actives have a fitted effect of over 30% in size
FMDV antiviral: High Throughput Screening for Foot and Mouth Disease Virus Antivirals; FMDV antiviral cell-based qHTS; 410,000 compounds, 1.2% hits; Potency, µM (doses to about 57.9 µM), without a hit: at the highest dose activity change, negative = inhibition, actives largely listed as inhibitors; calls by dose curve; tested in HEK293T cells; note: read-out not given here; nearly all actives have a fitted effect of over 45% in size
VACV mCherry inh: qHTS for Stage-Specific Inhibitors of Vaccinia Orthopoxvirus: mCherry Reporter Primary qHTS; 310,000 compounds, 0.63% hits; Vaccinia virus mCherry reporter infection, fluorescence; Potency, µM (series often up to 36.5 µM), without a hit: at the top dose activity change, negative = inhibition, hits mostly inhibitors; calls by dose curve; tested in A549 cells; note: nearly all actives have a fitted effect of over 35% in size
An asterisk follows results filed as active; i = inactive; u = inconclusive; x = no result given; [ ] = another dose, or the depositor's remark. % is set by controls: 0 for no effect and ±100 for the full control effect; potency is the fitted concentration of half-maximal effect.

SMILES	MARV entry inh	LASV entry inh	VACV Venus inh	FMDV antiviral	VACV mCherry inh
Cn1c(N)c(C(=O)COC(=O)c2cc(S(=O)(=O)N3CCOCC3)ccc2F)c(=O)n(C)c1=O	7.08µM*	-29.2%	u	-29.2%	-26.4%
CCn1c(O)c(C(=O)C[C@@H]2NCCc3ccccc32)c(=O)n(CC)c1=S	-22.2%	x	x	x	x
Cc1c(C)c2c(c(C)c1O)CCC(C)(CN1CCN(c3cc(N4CCCC4)nc(N4CCCC4)n3)CC1)O2 (stereo not given)	10µM*	x	x	x	x
Cc1c(-c2nc(-c3ccc(C(C)(C)C)cc3)no2)n(C)oc1=O	u	u	-19.7%	63.1µM*	-3.0%
Cc1nnc(SCC(=O)c2cc(C)n(-c3c(C)n(C)n(-c4ccccc4)c3=O)c2C)s1	-13.6%	4.4%	-3.9%	-13.4%	-7.9%
Cc1ccc(NS(=O)(=O)c2cc(Br)cnc2N)c(Cl)c1	x	x	x	4.7%	x
O=C1CC(SC(=S)C2CCCC2=O)C(=O)N1 (stereo not given)	x	x	-13.2%	-17.4%	-12.7%
COc1ccccc1C(=O)Nc1nc(-c2ccc(S(=O)(=O)N3CCOCC3)cc2)cs1	7.3µM*	3.66µM*	x	3.16µM*	x
Cc1ccc(Cl)cc1N1CCN(C(=O)C2CCN(S(=O)(=O)c3c(C)nn(C)c3C)CC2)CC1	u	u	-24.5%	31.6µM*	-8.7%
C[C@H]1[C@H](C)CC[C@]2(C(=O)O)CC[C@]3(C)C(=CC[C@@H]4[C@@]5(C)C[C@@H](O)[C@H](O)C(C)(C)[C@@H]5CC[C@]43C)[C@H]12	6.6%	1.3%	12.6µM*	0.0%	u
COc1cc(-c2nc3cnccn3c2Nc2ccc(C)cc2)ccc1O	-10.3%	u	-16.3%	-15.8%	u
Cc1cc(C)cc(C(=O)N(CCc2ccccc2)C2CC3CCC(C2)N3C)c1 (stereo not given)	3.16µM*	u	u	-12.3%	-10.8%
Oc1cc2c(cc1O)[C@H](c1ccccc1)CNCC2	-15.0%	x	x	-19.1%	x
COc1cccc(NC(=O)c2cc(Cl)nnc2Cl)c1	u	u	u	-15.4%	6.31µM*
CO/N=C/c1ccc(N2CCN(C(=O)c3cccc(C(F)(F)F)c3)CC2)c([N+](=O)[O-])c1	u	-2.3%	x	u	x
Cc1ccc(S(=O)(=O)C=CS(=O)(=O)c2ccc(C)cc2)cc1	x	x	-21.3%	u	u
Cc1cc(S(=O)(=O)NCCc2csc(-c3cccc(F)c3)n2)ccc1F	x	-9.2%[46.1 µM]	11.2µM*	21.5%	u
O/N=C(/CI)c1ccc2ccccc2c1	x	x	-16.9%	x	-22.4%
CN(Cc1ccc(Cl)cc1)C(=O)CCl	x	x	x	25.1µM*	x
Cc1nn(C)c(C(=O)Nc2ccc(S(=O)(=O)NC34CC5CC(CC(C5)C3)C4)cc2)c1Br	u	u	u	-19.0%	12.6µM*
COc1cc(/C=C(\C#N)C(=O)N2CCOCC2)cc(Br)c1O	u	11.0%	x	0.4%	x
N#CC1=C(N)N2C(=C(C#N)C1c1cccc(Br)c1)Nc1ccccc12 (stereo not given)	0.0%[46.1 µM]	u	-2.9%	7.94µM*	i
COc1ccc(Cc2[nH]n3c(=O)cc(C(C)C)nc3c2-c2ccccc2)cc1	12.6µM*	u	-18.9%	u	u
CC(C)(C)NC(=O)COc1coc(CN2CCN(Cc3ccccc3)CC2)cc1=O	5.9%[46.1 µM]	7.1%[46.1 µM]	-11.1%	-13.1%	-9.4%
CCN(CC)c1ccc(Nc2nc(N3CCOCC3)c3ccccc3n2)cc1	u	18.3µM*	x	u	x
SMILES	MARV entry inh	LASV entry inh	VACV Venus inh	FMDV antiviral	VACV mCherry inh
Fc1ccc(-c2noc3ncnc(NC4CCCCC4)c23)cc1	x	23.4%[46.1 µM]	-19.0%	-22.4%	-20.8%
COc1ccc(N2CCN(C(=O)c3ccc(COc4ccc([N+](=O)[O-])cc4)o3)CC2)cc1	u	u	-15.4%	28.2µM*	-4.0%
CCOc1ccccc1-c1cc(C(=O)N/N=C/c2ccc3c(c2)OCO3)c2ccccc2n1	u	u	3.6%	-4.4%	-13.9%
COc1ccc2cnn(CCOc3cc(C)ccc3C(C)C)c(=O)c2c1OC	u	u	-15.3%	-16.0%	-26.8%
N#C/C(=C\c1cccc(NC(=O)c2ccccc2Cl)c1)C(=O)NCCc1ccccc1	11.2µM*	u	-5.1%	28.2µM*	-25.2%
Clc1ccc(-c2noc3ncnc(NCCc4ccccc4)c23)cc1	x	3.98µM*	1.7%	-9.0%	-1.4%
CC1(C(=O)NC2CCCCC2)Cc2ccccc2C(=O)N1Cc1ccccc1Cl (stereo not given)	u	x	-17.4%	-12.0%	-13.3%
C[C@@H]1/C=C/CC(=O)OC[C@H](C)C(=O)OC[C@H]2O[C@H]1C=C[C@H]2O	-13.6%[14.2 µM]	x	x	x	x
CCc1ccc(NCc2cc3cc4c(cc3n(CC(=O)Nc3ccccc3Cl)c2=O)OCO4)cc1	x	-4.3%[46.1 µM]	5.8%	6.1%	1.2%
COc1ccc(-c2nc(CSCC(=O)N3CCN(c4cccc(C)c4C)CC3)c(C)o2)cc1OC	x	u	11.2µM*	25.1µM*	11.2µM*
COC(=O)N[C@H](C(C(=O)OC)=C(C)NCc1ccccc1)c1ccc(Cl)cc1	-16.7%[14.2 µM]	x	x	x	x
COc1ccc(CN2CCOc3ccc(CN4CCC(Oc5cccnc5)CC4)cc3C2)c(F)c1	x	x	-27.7%	u	-9.9%
CC(C)[C@@H](OCc1ccccc1)[C@H](C)/C=N/OC[C@@H](C)[C@H](OCc1ccccc1)C(C)C	25.4%[14.2 µM]	x	x	x	x
CCN(CC)S(=O)(=O)c1cccc(NC(=O)CCSc2ccc(Cl)cc2)c1	u	12.6µM*	u	-24.0%	u
C=Cc1ccc(Cn2c(C)c(C(=O)NCc3ccccc3C(F)(F)F)sc2=O)cc1	x	x	-0.2%	-17.1%	i
O=C(Nc1ccc(Br)cc1)c1ccc(F)c(S(=O)(=O)NCc2cccs2)c1	u	3.98µM*	u	-0.5%	u
COC(=O)c1c(C(=O)OC)c2c3cc(OC)c(OC)cc3ccn2c1C(=O)OC	23.4%[14.2 µM]	u	x	x	x
COc1ccc(NCc2nnc(SCC(=O)c3ccc(OC)cc3)o2)cc1	u	1.1%	x	0.0%	x
COc1ccc(-c2noc(N3CCC(C(=O)N4CCN(c5ccccn5)CC4)CC3)n2)cc1	u	u	x	12.6µM*	x
COc1ccc(NC(=O)CN2C(=O)C(c3ccccc3)=NC23CCC(C)CC3)cc1Cl (stereo not given)	20µM*	-21.9%[46.1 µM]	-18.5%	-18.6%	-16.5%
NC(=O)c1sc(-n2cnc3ccccc32)cc1OCc1ccccc1Br	x	8.88µM*	x	x	x
CN(C)S(=O)(=O)c1cccc(C(=O)Nc2ccc(Cl)cn2)c1	u	-17.5%	-11.3%	x	u
Cc1ccc(S(=O)(=O)/N=C(\CN2CCOCC2)N2CCCC2)cc1	-0.4%	16.7%	-10.8%	x	-15.8%
COc1ccc(COC(=O)NN=C2C[C@@H](O)[C@@H](O)[C@@H]3[C@H]4C(=O)N(Cc5ccccc5)C(=O)[C@@H]4CC[C@@H]23)cc1	-25.3%[14.2 µM]	4.45µM*	x	x	x
COc1cccc(-c2nc(NCc3ccccc3)c3ccccc3n2)c1O	x	x	x	10.3%	x
COc1cc(-c2cccc(OC)c2OC)cc2c1OCCN(Cc1cn[nH]c1-c1ccc(Cl)cc1)C2	x	x	-25.8%	-17.1%	-9.3%
